Screening results as filed in PubChem.
In the library only some 0.55% were active in any assay of this set; here they are far more common.
A-T KAP1 phos: potential ataxia-telangiectasia treatment. F2112 A-T fibroblasts, KAP-1 phosphorylation AlphaLISA; neocarzinostatin DNA damage 30 min before lysis. Potency, µM (top dose mostly 57.5 µM), without a hit: at the top dose activation, actives largely listed as activators. actives 0.19% (n = 320,000). AID 485349; also: potency is read from the fitted curve at half-maximal effect; % of control where 0% means no effect; nearly all actives have a fitted effect of over 45% in size
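hTERT-immortalized A-T patient fibroblasts (F2112), 500 cells/well in OPTI-MEM, 1% FBS, got compounds for 60 min, then NCS for 30 min at 37C. Lysates were then assayed for phospho-KAP-1 by AlphaLISA (anti-pKAP1 donor, anti-KAP1 acceptor beads), 6 hr at 25C.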
IMPase Li cell: membrane-permeable IMPase blocker, potentiated with lithium; CHO-M1 cells, IP1 TR-FRET (IP-One), carbachol + lithium; actives 0.35% (n = 210,000); Potency, µM (doses to about 59.4 µM), for inactives: top-dose activity, negative = IMPase inhibition, actives largely listed as inhibitors;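 also: IP1 builds up when IMPase is blocked and the TR-FRET signal falls; potency is read from the fitted curve at half-maximal effect; plate controls were basal vehicle for no effect and high inhibitor control for full effect; nearly all actives have a fitted effect of over 50% in size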
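CHO-M1, 2000 cells/well, 16–30 h culture; cpd + low Li+, 30 min 37C; lysis with d2-IP1/Eu-anti-IP1 Ab, 10 min RT; TR-FRET 665/620 ratio and 620 channel; AC50 via Hill.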
TRPV1 potentiator: potentiators of human vanilloid receptor 1 (TRPV1); Q8NER1; TRPV1-expressing cells, Fluo-8 calcium influx, capsaicin EC20 potentiation; potentiation, % at 8.33 µM; actives 0.02% (n = 320,000); AID 540277; in the data active = potentiation above about 80%; inconclusive = between about 30% and that limit; also: 0% is about no effect
Target sequence (Q8NER1 whole entry, looked up): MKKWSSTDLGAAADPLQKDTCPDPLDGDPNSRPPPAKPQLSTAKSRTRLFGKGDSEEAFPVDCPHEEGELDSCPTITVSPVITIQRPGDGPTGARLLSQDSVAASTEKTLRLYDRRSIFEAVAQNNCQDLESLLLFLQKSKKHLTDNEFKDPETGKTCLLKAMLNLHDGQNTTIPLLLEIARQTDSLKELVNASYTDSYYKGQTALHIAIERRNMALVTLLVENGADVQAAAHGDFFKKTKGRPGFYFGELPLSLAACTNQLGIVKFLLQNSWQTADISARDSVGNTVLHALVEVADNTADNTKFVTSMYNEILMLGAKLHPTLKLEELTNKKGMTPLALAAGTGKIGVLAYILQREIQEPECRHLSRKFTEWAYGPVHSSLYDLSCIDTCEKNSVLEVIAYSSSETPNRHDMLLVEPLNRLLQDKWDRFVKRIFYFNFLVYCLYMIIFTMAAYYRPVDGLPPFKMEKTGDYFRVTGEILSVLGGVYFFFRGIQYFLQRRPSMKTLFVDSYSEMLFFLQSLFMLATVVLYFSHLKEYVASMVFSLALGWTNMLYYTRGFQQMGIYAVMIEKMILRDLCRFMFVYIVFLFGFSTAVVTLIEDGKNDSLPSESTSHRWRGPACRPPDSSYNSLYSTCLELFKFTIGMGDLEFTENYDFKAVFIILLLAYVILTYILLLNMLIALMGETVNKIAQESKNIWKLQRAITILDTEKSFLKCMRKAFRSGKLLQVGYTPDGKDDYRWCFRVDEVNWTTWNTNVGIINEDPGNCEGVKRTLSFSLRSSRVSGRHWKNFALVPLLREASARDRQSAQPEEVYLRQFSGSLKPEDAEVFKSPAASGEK
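Fluo-8 calcium influx in TRPV1-expressing cells, kinetic read (ex 480/em 520 nm). Compound added and read 3 min for agonist activity, followed by capsaicin at EC20 final and 2 min further read for enhancement.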
TRPV1 agonist: human TRPV1 agonism. TRPV1-expressing cells, Fluo-8 calcium influx, agonist mode. actives 0.19% (n = 320,000). activation, % at 8.33 µM. AID 540275; in the data active = activation above about 80%; inconclusive = between about 30% and that limit; also: 0% is about no effect
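Cells expressing TRPV1 were dye-loaded with Fluo-8 and read kinetically: 10 s baseline, 3 min after compound (agonist portion), then 2 min after EC20 capsaicin (allosteric enhancer portion). Calcium-bound dye fluorescence at 480/520 nm.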
Numbers without * were called inactive; ? = inconclusive; . = no result given; ! = not confirmed by another sample; [ ] = dose if it differs, or a comment. Unless noted, calls follow the shape of the dose curve; as a rule, active = well fitted curve in the direction sought with a large enough effect; inconclusive = small, poorly fitted or top-dose-only effect, or another doubt; inactive = no such curve, though single readings can be large; an effect the other way counts as inactive or inconclusive.

SMILES	A-T KAP1 phos	IMPase Li cell	TRPV1 potentiator	TRPV1 agonist
COc1ccc(CN2CCN(c3ncnc4scc(-c5ccc(F)cc5)c34)CC2)cc1	14µM*	.	-1	-4
COc1ccc(Oc2nccc(-c3ccccc3)c2C#N)cc1	4%	18%[38.3 µM]	-12	29
CC(C)(N)C(=O)N[C@@H]1C(=O)N2[C@@H]1SC(C)(C)[C@H]2C(=O)O	.	-4%	.	.
COc1ccc(NC(=O)CCCSc2nc(-c3ccco3)cc(C(F)(F)F)n2)cc1OC	-7%	2%	-10	83*
O=C(Nc1ccc(C(F)(F)F)cn1)Nc1cccs1	-1%	.	7	5
COc1cccc(-c2nn3c(-c4ccco4)nnc3s2)c1	2%	11µM*	13	-4
CC(=NC1CCCCC1)c1ccccc1O	.	0%	.	.
COc1ccccc1/C=C/C(=O)Nc1cccnc1Cl	9%	.	-13	?
C=C(C)CN(CC#N)CC(=C)C	.	3%	.	.
CC1CN(c2nc3c(c(=O)n(Cc4ccc(Cl)cc4)c(=O)n3C)n2C)CC(C)O1 (centres undefined)	1%	-4%[38.3 µM]	-10	106*
N#CC(C#N)=C1C=C2C=C(N3CCCCCC3)CCC2CC1 (centres undefined)	17%	23%	-6	93*
COc1ccc(CCNC(=O)CCCOc2cccc(C)c2C)cc1OC	4%	.	13	83*
Cc1nc(N2CCOCC2)c2c(C)c(C(=O)Nc3ccccc3C(F)(F)F)sc2n1	1%	0%	-2	91*
COc1cc(NC(C)=O)c2ncccc2c1NC(C)=O	35µM*	.	23	-5
CCn1nc(C)cc1C(=O)N1CCCC(Nc2ccc(C(C)C)cc2)C1 (centres undefined)	1%	.	-8	81*
O=S(=O)(O)CCCc1cccc2ccccc12	.	3%	.	.
COc1ccc(/C(O)=C2/C(=O)C(=O)N(CCN3CCOCC3)C2c2ccc(C)cc2)cc1 (centres undefined)	-7%	?	-20	4
CCCOc1ccc(/C=C/C(=O)N2CCN(c3ccccn3)CC2)cc1	-2%	23%	-7	-1
NC(=O)c1ccc(-c2nc(-c3ccc4c(c3)OCO4)c(-c3ccccn3)[nH]2)cc1	.	2.5µM*!	.	.
CC(=O)c1cc(C)oc1C	.	-8%	.	.
COC(=O)c1cc(C)sc1NC(=O)C1C2C=CC(CC2)C1C(=O)O (centres undefined)	-3%	10µM*	-2	-1
CCNc1ncc2nc(-c3ccc(Cl)cc3)c(=O)n(Cc3ccc(F)cc3)c2n1	.	2µM*	.	.
O=C1c2cccnc2C(Nc2ccc(Br)cc2)N1Cc1cccs1 (centres undefined)	0%	2%	-27	84*
C=CC1=C(C)C2=NC1=CC1=NC(=CC3=NC(=CC4=NC(=C2)C(C)=C4CCC(=O)O)C(CCC(=O)O)=C3C)C(C=C)=C1C.[Zn]	.	-23%	.	.
O=C(O)c1ccccc1Sc1ncnc2sc3c(c12)CCC3	-1%	8.9µM*	3	1
SMILES	A-T KAP1 phos	IMPase Li cell	TRPV1 potentiator	TRPV1 agonist
COc1ccc2oc(-c3ccccc3)c(C(N)=O)c2c1	34%	11µM*	-8	0
CC(=O)Nc1ccc(NC(=O)C(C)OC(=O)CC2CCCCC2)cc1 (centres undefined)	0%	.	?	14
O=C(Cc1cccs1)Nc1cccc(-c2ccc3nncn3n2)c1	-1%	8%	85*	3
Oc1ccc(Cc2cc(Cl)cc(Cl)c2O)cc1Cl	.	-2%	.	.
COC(=O)c1sccc1NC(=O)C1CC=CCC1C(=O)O (centres undefined)	.	10µM*	?	-2
O=C1c2ccccc2C(=O)c2c(NC3CCCCC3)ccc(Nc3ccc(S(=O)(=O)O)cc3)c21	.	11%	.	.
CS(=O)(=O)c1ccc(-c2cn3cc(C(=O)O)ccc3n2)cc1	-4%	-29%	1	-4
COc1ccc(-c2nc3cnc(OC)nc3n(CCc3ccccc3)c2=O)cc1	.	7.1µM*	.	.
NC(N)=NS(=O)(=O)c1ccc(NC(=S)NC(=O)c2ccccc2)cc1	-9%	.	9	1
CC(=O)c1ccc(NC(=O)N2CCN(c3cccc(Cl)c3)CC2)cc1	6%	32%[38.3 µM]	2	0
CC(=O)Nc1ccc(Nc2ncnc3c2cnn3-c2ccc(C)cc2C)cc1	6%	16%[38.3 µM]	-17	87*
N#CC(C#N)=C1C=C2C=C(N3CCOCC3)CCC2CC1 (centres undefined)	9%	38%	-12	140*
CCN(CC)S(=O)(=O)c1ccc(Cl)c(NC(=O)COc2ccc3c(C)cc(=O)oc3c2)c1	-1%	-23%	17	-3
Brc1ccc(-c2nn3c(-c4ccco4)nnc3s2)o1	-10%	11µM*	-7	5
Cc1sc2ncnc(Sc3ccccc3C(=O)O)c2c1C	-4%	4.5µM*	6	-3
O=C1c2ccccc2C(=O)N1Cc1nn2c(-c3ccc(Cl)cc3)nnc2s1	5%	11µM*	-4	5
Cc1cc(C)nc(N2CCCC(C(=O)Nc3ccc4c(c3)OCO4)C2)n1 (centres undefined)	0%	21%[38.3 µM]	7	83*
CCOC(=O)[C@H]1[C@H]2COc3ccc(OC)cc3[C@@H]2N2C(=O)c3cc(C)ccc3NC(=O)[C@@]12C	4%	.	12	99*
COc1ccc2nc(SC)c(C#N)cc2c1	13%	11µM*	1	-3
CCOC(=O)C(Cc1ccccc1)C(=O)Nc1ccc(N(CC)CC)cc1 (centres undefined)	-6%	25%	-1	1
CCCCOCCOCCSC#N	.	16%	.	.
COc1ccc(NS(=O)(=O)c2cc(NC(=O)c3ccc(C)s3)ccc2N2CCOCC2)cc1	-1%	.	17	88*
CC(C)(C)c1nnc2sc(SCC(=O)c3ccccc3)nn2c1=O	-3%	17%[38.3 µM]	-8	?
O=C(NCCSCc1c(F)cccc1Cl)Nc1ccccc1	-4%	.	17	83*
O=S(=O)(NCc1ccccc1)c1ccc(Cl)cc1	-2%	31%[38.3 µM]	-3	4
SMILES	A-T KAP1 phos	IMPase Li cell	TRPV1 potentiator	TRPV1 agonist
O=C(c1cc(-c2ccc(Cl)c(Cl)c2)on1)N1CCCC1	8%	63%[38.3 µM]	-19	28
CC(C)CCN(C(=O)CNC(=O)c1cccs1)C(C(=O)NC1CCCCC1)c1cccnc1 (centres undefined)	18µM*	.	-1	6
CCCNC(=O)OCCC12CC3CC(CC(C3)C1)C2	32µM*	8%	8	?
CCCCc1cc(=O)oc2c(CN3CCCC3)c(O)c(Cl)cc12	22µM*	10µM*	9	0
O=C(O)/C(Cc1ccc([N+](=O)[O-])cc1)=N/O	.	3%	.	.
CC(NC(=O)COC(=O)/C=C/c1cccc(F)c1)c1ccccc1 (centres undefined)	17%	.	.	.
O=C1CCCc2nc(N3CCN(c4ccccc4)CC3)ncc21	-17%	11µM*	-9	2
O=C(c1cc(-c2ccc(Cl)cc2Cl)on1)N1CCOCC1	12%	17%[38.3 µM]	-1	83*
CC(NC(=O)c1ccccc1NC(=O)c1ccccc1)C(=O)N1CCOCC1 (centres undefined)	4%	-5%	7	80*
Nc1ccc2nc(-c3ccc(Cl)cc3)[nH]c2c1	13%	10µM*	-18	20
